In the supplement of paper PMC12067093, “Discovery and optimisation of a covalent ligand for TRIM25 and its application to targeted protein ubiquitination” (Chemical Science, 2025):
Of roughly 21,000 targets only a part is listed; those with the largest changes were picked by preference.

Compound: Cc1cc(ccc1-c1ccccc1)C(=O)N1CCCN(CC1)C(=O)CCl [compound 10]
Assay: probe-labelled cysteine peptide fold change vs DMSO (competition) (log2 fold change); higher = less target engagement (more negative = stronger competition)
Details: 10 µM; THP-1; incubation time: 4 h
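Further: competitive profiling in live THP-1 cells: cysteine peptides tagged with an iodoacetamide desthiobiotin (IA-DTB) probe, intensity after compound treatment relative to DMSO-treated cells.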

Chain of UniProt O00571 (O00571 whole entry, looked up): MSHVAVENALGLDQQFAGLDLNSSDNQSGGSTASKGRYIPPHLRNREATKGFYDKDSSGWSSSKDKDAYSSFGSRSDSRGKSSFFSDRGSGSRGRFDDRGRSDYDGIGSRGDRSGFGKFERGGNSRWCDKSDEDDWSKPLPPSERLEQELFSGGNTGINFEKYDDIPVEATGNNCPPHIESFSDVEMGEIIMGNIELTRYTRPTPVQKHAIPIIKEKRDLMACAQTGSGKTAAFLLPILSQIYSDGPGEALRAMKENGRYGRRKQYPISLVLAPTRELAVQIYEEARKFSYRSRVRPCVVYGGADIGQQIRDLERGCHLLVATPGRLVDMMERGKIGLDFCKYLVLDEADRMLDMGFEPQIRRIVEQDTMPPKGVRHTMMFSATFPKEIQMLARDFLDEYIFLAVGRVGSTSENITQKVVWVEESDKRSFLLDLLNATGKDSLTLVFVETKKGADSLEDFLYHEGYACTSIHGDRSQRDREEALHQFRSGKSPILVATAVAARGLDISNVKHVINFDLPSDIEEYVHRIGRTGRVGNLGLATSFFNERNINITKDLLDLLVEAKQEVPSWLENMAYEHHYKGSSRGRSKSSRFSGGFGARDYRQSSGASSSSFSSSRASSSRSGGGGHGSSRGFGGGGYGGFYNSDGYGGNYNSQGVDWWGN
Chain of UniProt O95825 (O95825 whole entry, looked up): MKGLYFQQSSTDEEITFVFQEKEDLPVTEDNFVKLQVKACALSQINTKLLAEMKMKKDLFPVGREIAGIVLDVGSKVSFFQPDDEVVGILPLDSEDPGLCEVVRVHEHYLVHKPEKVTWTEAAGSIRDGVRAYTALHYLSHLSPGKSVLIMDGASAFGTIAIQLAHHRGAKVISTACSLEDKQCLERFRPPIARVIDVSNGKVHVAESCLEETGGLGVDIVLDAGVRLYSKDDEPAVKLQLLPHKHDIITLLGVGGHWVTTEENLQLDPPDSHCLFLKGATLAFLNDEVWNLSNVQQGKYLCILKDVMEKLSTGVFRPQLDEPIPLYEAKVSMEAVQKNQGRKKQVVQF
Chain of UniProt P53618 (P53618 whole entry, looked up): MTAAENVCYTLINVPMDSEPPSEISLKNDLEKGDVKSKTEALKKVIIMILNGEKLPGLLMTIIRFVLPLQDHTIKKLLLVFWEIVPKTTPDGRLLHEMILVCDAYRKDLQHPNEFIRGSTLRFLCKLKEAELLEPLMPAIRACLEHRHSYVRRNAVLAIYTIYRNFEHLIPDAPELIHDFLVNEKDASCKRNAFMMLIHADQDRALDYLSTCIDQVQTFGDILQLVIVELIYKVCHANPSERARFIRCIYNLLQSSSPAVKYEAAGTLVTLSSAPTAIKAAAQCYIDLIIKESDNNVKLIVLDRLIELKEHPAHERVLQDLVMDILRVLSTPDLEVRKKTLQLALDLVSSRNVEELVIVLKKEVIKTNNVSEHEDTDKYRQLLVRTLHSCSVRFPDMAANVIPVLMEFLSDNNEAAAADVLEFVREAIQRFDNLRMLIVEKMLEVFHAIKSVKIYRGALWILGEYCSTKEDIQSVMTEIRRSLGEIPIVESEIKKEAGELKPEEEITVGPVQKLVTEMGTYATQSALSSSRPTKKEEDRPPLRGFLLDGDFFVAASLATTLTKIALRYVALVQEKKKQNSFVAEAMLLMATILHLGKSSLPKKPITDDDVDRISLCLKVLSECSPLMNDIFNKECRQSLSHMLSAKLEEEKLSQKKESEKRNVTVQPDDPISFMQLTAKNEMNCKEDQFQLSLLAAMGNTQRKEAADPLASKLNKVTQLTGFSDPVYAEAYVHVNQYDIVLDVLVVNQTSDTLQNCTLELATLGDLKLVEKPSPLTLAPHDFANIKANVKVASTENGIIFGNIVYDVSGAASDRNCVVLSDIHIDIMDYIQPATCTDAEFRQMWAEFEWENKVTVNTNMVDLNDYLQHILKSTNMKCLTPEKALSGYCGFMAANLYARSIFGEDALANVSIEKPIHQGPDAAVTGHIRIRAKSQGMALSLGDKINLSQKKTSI
Chain of UniProt A2RUS2 (A2RUS2 whole entry, looked up): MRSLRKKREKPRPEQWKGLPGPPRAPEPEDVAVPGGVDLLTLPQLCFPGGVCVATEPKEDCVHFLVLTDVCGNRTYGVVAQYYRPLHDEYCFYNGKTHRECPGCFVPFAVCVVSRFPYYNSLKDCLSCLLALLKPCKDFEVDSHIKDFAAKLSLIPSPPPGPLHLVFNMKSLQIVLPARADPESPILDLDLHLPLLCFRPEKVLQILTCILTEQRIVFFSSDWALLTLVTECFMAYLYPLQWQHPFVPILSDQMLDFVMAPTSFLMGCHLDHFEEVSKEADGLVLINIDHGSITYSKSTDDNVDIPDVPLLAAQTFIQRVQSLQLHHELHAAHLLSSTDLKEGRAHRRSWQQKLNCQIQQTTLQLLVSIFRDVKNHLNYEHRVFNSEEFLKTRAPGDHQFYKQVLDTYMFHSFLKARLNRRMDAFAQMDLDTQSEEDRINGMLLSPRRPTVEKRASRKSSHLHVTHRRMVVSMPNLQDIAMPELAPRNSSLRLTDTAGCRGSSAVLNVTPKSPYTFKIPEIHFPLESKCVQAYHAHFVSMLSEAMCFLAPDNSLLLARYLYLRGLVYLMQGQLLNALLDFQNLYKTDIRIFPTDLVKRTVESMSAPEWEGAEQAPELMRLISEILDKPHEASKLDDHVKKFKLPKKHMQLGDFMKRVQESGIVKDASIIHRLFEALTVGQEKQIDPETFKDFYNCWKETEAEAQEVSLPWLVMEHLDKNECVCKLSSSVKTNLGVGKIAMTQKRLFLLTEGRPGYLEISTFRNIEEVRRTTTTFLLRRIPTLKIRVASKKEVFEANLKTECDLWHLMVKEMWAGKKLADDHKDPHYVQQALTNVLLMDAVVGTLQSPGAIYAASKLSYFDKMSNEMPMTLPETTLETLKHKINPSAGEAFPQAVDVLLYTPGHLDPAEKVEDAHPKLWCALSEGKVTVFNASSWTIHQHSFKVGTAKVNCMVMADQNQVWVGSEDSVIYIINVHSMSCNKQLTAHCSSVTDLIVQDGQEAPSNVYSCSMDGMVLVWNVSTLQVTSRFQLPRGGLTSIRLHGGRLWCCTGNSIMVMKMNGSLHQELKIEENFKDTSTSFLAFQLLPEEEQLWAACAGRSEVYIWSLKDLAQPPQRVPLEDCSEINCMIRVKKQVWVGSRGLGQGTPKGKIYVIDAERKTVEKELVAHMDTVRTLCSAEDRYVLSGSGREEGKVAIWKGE
Chain of UniProt P50238 (P50238 whole entry, looked up): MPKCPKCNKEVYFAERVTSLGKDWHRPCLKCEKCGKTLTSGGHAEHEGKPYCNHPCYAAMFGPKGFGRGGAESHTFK
Chain of UniProt Q8IYB7 (Q8IYB7 whole entry, looked up): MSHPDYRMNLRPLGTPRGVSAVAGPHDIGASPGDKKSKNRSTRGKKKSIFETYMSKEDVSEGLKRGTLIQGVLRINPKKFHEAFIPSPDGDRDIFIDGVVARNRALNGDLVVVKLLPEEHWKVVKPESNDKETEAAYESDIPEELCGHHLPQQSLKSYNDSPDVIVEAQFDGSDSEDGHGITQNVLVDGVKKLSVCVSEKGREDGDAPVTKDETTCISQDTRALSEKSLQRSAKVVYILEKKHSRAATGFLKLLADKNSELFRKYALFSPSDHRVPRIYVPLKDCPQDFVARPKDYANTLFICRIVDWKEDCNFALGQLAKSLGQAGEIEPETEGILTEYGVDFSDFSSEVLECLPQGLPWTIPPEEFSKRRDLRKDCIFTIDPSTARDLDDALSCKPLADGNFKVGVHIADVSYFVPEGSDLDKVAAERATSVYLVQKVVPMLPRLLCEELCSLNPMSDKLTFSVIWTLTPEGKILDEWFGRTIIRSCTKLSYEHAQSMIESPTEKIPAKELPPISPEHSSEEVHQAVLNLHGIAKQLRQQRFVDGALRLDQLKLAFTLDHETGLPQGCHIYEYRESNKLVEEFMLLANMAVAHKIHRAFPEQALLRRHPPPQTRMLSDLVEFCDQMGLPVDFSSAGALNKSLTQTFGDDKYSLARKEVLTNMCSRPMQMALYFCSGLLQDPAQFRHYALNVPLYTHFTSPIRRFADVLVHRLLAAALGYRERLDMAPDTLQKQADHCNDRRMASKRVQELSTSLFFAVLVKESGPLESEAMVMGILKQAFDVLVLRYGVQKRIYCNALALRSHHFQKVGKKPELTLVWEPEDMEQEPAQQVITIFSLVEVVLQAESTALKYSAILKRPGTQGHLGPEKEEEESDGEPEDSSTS
Chain of UniProt Q96EY1 (Q96EY1 whole entry, looked up): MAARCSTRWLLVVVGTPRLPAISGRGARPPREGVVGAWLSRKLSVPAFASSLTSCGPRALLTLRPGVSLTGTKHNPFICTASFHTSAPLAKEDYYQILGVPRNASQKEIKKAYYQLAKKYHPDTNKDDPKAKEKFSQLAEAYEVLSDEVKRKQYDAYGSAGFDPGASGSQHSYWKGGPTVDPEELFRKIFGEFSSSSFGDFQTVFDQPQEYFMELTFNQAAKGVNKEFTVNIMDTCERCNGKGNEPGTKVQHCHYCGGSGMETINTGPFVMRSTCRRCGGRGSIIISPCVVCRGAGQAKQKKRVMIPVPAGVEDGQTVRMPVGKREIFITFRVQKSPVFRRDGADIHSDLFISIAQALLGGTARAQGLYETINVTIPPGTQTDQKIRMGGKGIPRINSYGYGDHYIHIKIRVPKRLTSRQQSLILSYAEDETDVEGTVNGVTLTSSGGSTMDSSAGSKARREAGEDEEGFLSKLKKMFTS
Chain of UniProt P09668 (P09668 whole entry): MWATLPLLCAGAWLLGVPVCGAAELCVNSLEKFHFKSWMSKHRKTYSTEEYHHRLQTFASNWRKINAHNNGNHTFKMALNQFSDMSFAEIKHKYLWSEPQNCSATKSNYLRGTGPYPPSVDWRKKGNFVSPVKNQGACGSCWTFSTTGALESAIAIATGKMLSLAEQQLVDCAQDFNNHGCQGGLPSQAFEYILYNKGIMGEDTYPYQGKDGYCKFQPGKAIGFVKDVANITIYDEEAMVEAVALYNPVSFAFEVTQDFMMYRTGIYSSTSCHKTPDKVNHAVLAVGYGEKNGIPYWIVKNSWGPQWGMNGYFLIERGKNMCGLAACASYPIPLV

Target	probe-labelled cysteine peptide fold change
DNAJA3_Q96EY1_236_EFTVNIMDTCER (UniProt Q96EY1)	-0.1
CTDP1_Q9Y5B0_277_ILSRDECIDPFSK (UniProt Q9Y5B0)	-0.0626
CSMD2_Q7Z408-3_2_CDAHLR (UniProt Q7Z408)	0.077
CSE1L_P55060_344_NLFEDQNTLTSICEK (UniProt P55060)	-0.186
CRYZ_Q08257_45_VHACGVNPVETYIR (UniProt Q08257)	0.0503
CTSZ_Q9UBR2_164_DQECDK (UniProt Q9UBR2)	-0.0913
CTSZ_Q9UBR2_179_ECHAIR (UniProt Q9UBR2)	0.892
DENND4A_Q7Z401_35_PLEEEIHFNDACHK (UniProt Q7Z401)	-0.0984
CNBP_P62633_150_CGETGHVAINCSK (UniProt P62633)	-0.103
CRIP1_P50238_52+56_PYCNHPCYAAMFGPK (UniProt P50238)	0.0432
DDX24_Q9GZR7_599_SLVFANSISCIK (UniProt Q9GZR7)	0.147
CTR9_Q6PD62_196_TNPGCPAEVR (UniProt Q6PD62)	-0.0165
DDX24_Q9GZR7_570_IHCETDEK (UniProt Q9GZR7)	-0.15
CRYZL1_O95825_302_YLCILK (UniProt O95825)	-0.195
DESI1_Q6ICB0_108_GEAYNLFEHNCNTFSNEVAQFLTGR (UniProt Q6ICB0)	-0.076
DDX5_P17844_191_ELAQQVQQVAAEYCR (UniProt P17844)	0.115
DGKE_P52429_167_TVHDECMK (UniProt P52429)	-0.082
DENND3_A2RUS2_1094_DTSTSFLAFQLLPEEEQLWAACAGR (UniProt A2RUS2)	1.07
DIP2A_Q14689_6_GCPLEAAPLPAEVR (UniProt Q14689)	-0.41

Target	probe-labelled cysteine peptide fold change
COG1_Q8WTW3_318_LCSWFK (UniProt Q8WTW3)	-1.03
DHRS4L2_Q6PKH6_86_KQQNVDQAVATLQGEGLSVTGTVCHVGK (UniProt Q6PKH6)	0.254
DECR1_Q16698_86_GMTTLLSSLGAQCVIASR (UniProt Q16698)	0.251
CPNE1_Q99829_4+14_AHCVTLVQLSISCDHLIDK (UniProt Q99829)	-0.148
CTNND1_O60716_618_YQEAAPNVANNTGPHAASCFGAK (UniProt O60716)	-0.274
DDX3X_O00571_128_WCDKSDEDDWSK (UniProt O00571)	-0.303
DGLUCY_Q7Z3D6_316_GIGHLLCK (UniProt Q7Z3D6)	-0.0414
DHX57_Q6P158_644_LLYCTTGVLLR<|>DHX29_Q7Z478_678_LLYCTTGVLLR (UniProt Q7Z478+Q6P158)	-0.0914
DDX50_Q9BQ39_242_LSVACFYGGTSYQSQINHIR (UniProt Q9BQ39)	0.333
CORO7_P57737_790_TECDVREVELMR (UniProt P57737)	-0.178
CPPED1_Q9BRF8_88_FFVLCGDLIHAMPGKPWR (UniProt Q9BRF8)	-0.0653
CRYL1_Q9Y2S2_125_VILSSSTSCLMPSK (UniProt Q9Y2S2)	-0.0791
DIS3L2_Q8IYB7_196_LSVCVSEK (UniProt Q8IYB7)	-0.124
CTSH_P09668_272_TGIYSSTSCHK (UniProt P09668)	0.176
CTPS1_P17812_30_SCGLHVTSIK (UniProt P17812)	0.14
COPB1_P53618_248_CIYNLLQSSSPAVKYEAAGTLVTLSSAPTAIK (UniProt P53618)	0.0928
DNMT1_P26358_1339_ACQLSVVVDDKK (UniProt P26358)	-0.133
COQ8B_Q96D53_508_AHIACR (UniProt Q96D53)	-0.221
